Results: PubChem BioAssay (NCI)
Compounds without any hit were thinned out: in the full panel of roughly 79,000, 15% have a hit. A number with no mark means an inactive call. The source made the active and inactive calls. Rule as the data show it: active = growth inhibition above about 70%; inactive = the rest.

Experiment: NCI Yeast Anticancer Drug Screen. Data for the mlh1 rad18 strain (AID 175)
Details: S. cerevisiae mlh1 rad18 strain growth inhibition; at 50.0 µM (retest, dose inferred, filed as 5.0); active compounds read high
In short: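 Compound-treated yeast growth, normalised to vehicle controls. Strain bears defined DNA repair mutations.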

| Compound | growth inhibition |
| --- | --- |
| COc1cc(C(c2cc3c(cc2O)OCO3)N2CCN(C(c3cc(OC)c(OC)c(OC)c3)c3cc4c(cc3O)OCO4)CC2)cc(OC)c1OC (centres undefined) | 86% (active) |
| Cc1cc(N)c(C)c2c1[nH]c1ccc(Br)cc12 | 98% (active) |
| COc1ccc(C2c3cc4c(cc3OC(O)(CO)C2C(=O)O)OCO4)cc1 (centres undefined) (tested in a mixture with another compound) | 89% (active) |
| CCCCCC(/C=N/Nc1nc(C)cc(=O)[nH]1)=C\c1ccccc1 | 37% |
| O=C1/C(=C/c2ccc([N+](=O)[O-])cc2)CNC/C1=C\c1ccc([N+](=O)[O-])cc1 | 99% (active) |
| CC(c1ccc2cccc(F)c2c1)c1ccccc1C(=O)O (centres undefined) | 99% (active) |
| CN(NC(=O)CC(=O)NN(C)C(=S)c1ccccc1)C(=S)c1ccccc1 | 76% (active) |
| O=c1nc(N2CCCC2)nc(N2CCCC2)s1 | -1% |
| CC(=O)SC1C(=O)N(C)C(SC(C)=O)C(=O)N1C (centres undefined) | 70% (active) |
| CCN(CC)CC(O)c1ccnc2c(O)cccc12 (centres undefined) | 20% |
| CC1=NN(c2ccccc2)C(=O)C1N=Nc1cc(Cl)cc(S(=O)(=O)O)c1O (centres undefined) | 99% (active) |
| O=C(O)CC(NC(=O)CP(=O)(O)O)C(=O)O.[NH-]C1CCCCC1[NH-].[Pt+2] (centres undefined) | 2% |
| COc1ccc(-c2nc3c(C(=O)NCCN(C)C)cccc3c3ccccc23)cc1 | 37% |
| C[C@]12CCC(=O)C=C1CC[C@@H]1[C@@H]2[C@@H](O)C[C@@]2(C)[C@H]1CC[C@]2(O)C(=O)COC(=O)CCC1CCCC1 | 92% (active) |
